{
  "source": "PubChem BioAssay AID624040",
  "about": "(The Scripps Research Institute Molecular Screening Center, 2012)",
  "note": "Screen size: about 360,000 compounds; about 2,100 (0.58%) were called active. Only a selection was taken, and actives are over-represented in it overall. Values without a mark were called inactive.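 The calls were made as follows: active = inhibition above a per-plate cutoff, the mean of that plate's test compounds plus 3 SD (cut at about 27% in these data); inactive = the rest.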",
  "data": [
    {"molecular_target": "Muscarinic acetylcholine receptor M5 (Homo sapiens) (UniProt P08912)", "sequence (P08912 whole entry, looked up)": "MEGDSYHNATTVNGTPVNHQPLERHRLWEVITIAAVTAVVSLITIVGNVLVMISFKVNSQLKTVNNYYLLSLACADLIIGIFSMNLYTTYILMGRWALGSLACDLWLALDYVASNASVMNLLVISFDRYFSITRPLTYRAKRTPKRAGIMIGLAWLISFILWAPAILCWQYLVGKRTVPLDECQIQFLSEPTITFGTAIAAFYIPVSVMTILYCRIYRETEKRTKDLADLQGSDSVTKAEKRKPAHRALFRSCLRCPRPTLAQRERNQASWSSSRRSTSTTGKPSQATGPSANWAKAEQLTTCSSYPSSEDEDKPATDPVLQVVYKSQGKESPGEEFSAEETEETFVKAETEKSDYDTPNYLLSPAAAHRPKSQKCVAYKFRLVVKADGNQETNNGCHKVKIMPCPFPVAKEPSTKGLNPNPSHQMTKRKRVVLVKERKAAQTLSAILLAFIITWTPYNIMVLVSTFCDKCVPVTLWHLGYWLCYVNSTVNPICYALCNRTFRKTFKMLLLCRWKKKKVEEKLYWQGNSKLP", "assay": "human M5 muscarinic receptor antagonists, primary screen, CHO cells, Fluo-8 calcium fluorescence (AID 624040);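 also: 0% = acetylcholine EC80 with DMSO and 100% = DMSO without agonist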", "conditions": "CHO-hM5 cells, ACh EC80, at 3 µM, hits give high values", "values": [
      {"compound": "Cc1ccc(-c2cnc(C(O)c3cccc(C)c3C)[nH]2)cc1", "note": "(stereo not given)", "inhibition": "-3.72%"},
      {"compound": "COCCn1c(C)cc(C(=O)CSc2nc3ccccc3c(=O)n2C(C)COC)c1C", "note": "(stereo not given)", "inhibition": "9.46%"},
      {"compound": "CCCn1nc(NC(=O)C(C)C)c2cc3cc(OC)ccc3nc21", "inhibition": "14.6%"},
      {"compound": "O=C1CS(=O)CN1c1ccc(Oc2ccccc2)cc1", "note": "(stereo not given)", "inhibition": "-0.11%"},
      {"compound": "CC(C)(C)c1cc2cccnc2n1Cc1cccc(F)c1", "inhibition": "-7.37%"},
      {"compound": "CCOc1ccc(CN2CCNC(=O)C2CC(=O)NCCCC2CCCC2)cc1", "note": "(stereo not given)", "inhibition": "9.04%"},
      {"compound": "O=C(CCc1ccc(S(=O)(=O)N2CCOCC2)cc1)NN=C1CCCCCCC1", "inhibition": "-2.08%"},
      {"compound": "COc1cccc(OCC(=O)NCCS(=O)(=O)N2CCN(c3ccccc3)CC2)c1", "inhibition": "-6.65%"},
      {"compound": "CC(C)N(Cc1nc(-c2ccc3c(c2)OCO3)no1)CC1CCC(=O)N1", "note": "(stereo not given)", "inhibition": "16%"},
      {"compound": "OC[C@@H]1CN(Cc2ccc(F)cc2)C[C@H](n2cnc3c(NC4CCCC4)ncnc32)O1", "inhibition": "4.45%"},
      {"compound": "OC[C@@H]1CN(Cc2ccc(-c3ccccc3)cc2)C[C@H](n2cnc3c(NC4CCCC4)ncnc32)O1", "inhibition": "31.4% (active)"},
      {"compound": "OC[C@@H]1CN(C2CCCC2)C[C@H](n2cnc3c(NC4CCC4)ncnc32)O1", "inhibition": "9.41%"},
      {"compound": "O=C(NNC(=S)Nc1ccccc1)c1cccc(S(=O)(=O)N2CCOCC2)c1", "inhibition": "-3.26%"},
      {"compound": "Cc1ccc(C(=O)NCC(=O)OCC(=O)NC2CCCCCCC2)cc1", "inhibition": "7.24%"},
      {"compound": "COCCn1c(SCC(=O)Nc2ccc(F)cc2F)nc2c(c1=O)SCC2", "inhibition": "-2.37%"},
      {"compound": "COCCn1c(SCC(=O)Nc2ccccc2F)nc2c(c1=O)SCC2", "inhibition": "-1.26%"},
      {"compound": "Cc1cccc(CSc2nc3c(c(=O)n2C)SCC3)c1", "inhibition": "36.1% (active)"},
      {"compound": "CN(CCCNC(=O)CN1C(=O)CC(C)(C)S(=O)(=O)c2ccccc21)C1CCCCC1", "inhibition": "3.09%"},
      {"compound": "CC1(C)C2CC=C(/C=N/NC(=O)C3CC3)C1C2", "note": "(stereo not given)", "inhibition": "-4.33%"},
      {"compound": "COc1cc(C(=O)N2CCN(S(=O)(=O)c3ccc(C(C)C)cc3)CC2)ccc1OCC(=O)N1CCOCC1", "inhibition": "-6.27%"},
      {"compound": "C=C(C)c1cccc(C(C)(C)NC(=O)NCCN(CC)CC)c1", "inhibition": "52.3% (active)"},
      {"compound": "C=C(C)c1cccc(C(C)(C)NC(=O)N2CCN(c3ncccn3)CC2)c1", "inhibition": "4.22%"},
      {"compound": "C=C(C)c1cccc(C(C)(C)NC(=O)NC2CCCC2)c1", "inhibition": "-4.91%"},
      {"compound": "CC(=O)N1CC(=O)N(CC(=O)Nc2ccc(Br)cc2)C1=S", "inhibition": "15.7%"},
      {"compound": "Cc1ccc(S(=O)(=O)N(C)CC(=O)NCC(c2ccc(F)cc2)N2CCOCC2)cc1", "note": "(stereo not given)", "inhibition": "4.43%"},
      {"compound": "Cc1ccc(NC(=S)N2CCN(c3ncccn3)CC2)cc1C", "inhibition": "0.78%"},
      {"compound": "O=C(c1c(F)cccc1Cl)N1CCN(S(=O)(=O)c2ccc3c(c2)OCCCO3)CC1", "inhibition": "32.7% (active)"},
      {"compound": "O=C(c1c(F)cccc1F)N1CCN(S(=O)(=O)c2ccc3c(c2)OCCO3)CC1", "inhibition": "15.2%"},
      {"compound": "O=C(c1ccc(Cl)nc1)N1CCN(S(=O)(=O)c2ccc3c(c2)OCCO3)CC1", "inhibition": "8.5%"},
      {"compound": "Nc1nonc1-n1nnc(C(=O)N/N=C/c2ccc(Cl)cc2)c1-c1ccc2c(c1)OCO2", "inhibition": "4.23%"},
      {"compound": "CN(C)CCOC1c2ccccc2-c2ccccc21", "inhibition": "9.21%"},
      {"compound": "Cc1ccccc1C(OCC(O)CN1CCCCC1CCO)c1ccccc1", "note": "(stereo not given)", "inhibition": "1.17%"},
      {"compound": "Cc1ccccc1C(OCCN(C)C)C1CCCCC1", "note": "(stereo not given)", "inhibition": "98.7% (active)"},
      {"compound": "Cc1ccc(S(=O)(=O)N2CCN(C(=O)CCC(=O)NC3CCCc4ccccc43)CC2)cc1", "note": "(stereo not given)", "inhibition": "1.42%"},
      {"compound": "CCOc1ccc(C(=O)N(Cc2ccc(N(C)C)cc2)C2CCS(=O)(=O)C2)cc1", "note": "(stereo not given)", "inhibition": "-0.33%"},
      {"compound": "Cc1noc(C)c1CSc1nnc2ccc3ccccc3n12", "inhibition": "31.2% (active)"},
      {"compound": "Cc1noc(C)c1CSCC(=O)Nc1nc2ccc(Oc3ccccc3)cc2s1", "inhibition": "-2.14%"},
      {"compound": "C=CCNC(=O)c1ccccc1SCc1c(C)noc1C", "inhibition": "-3.18%"},
      {"compound": "CC(C)(C)c1cnnn1-c1ccc([N+](=O)[O-])cc1", "inhibition": "-0.77%"},
      {"compound": "CC1(C)C=C2[C@H]3CC[C@@H]4[C@@]5(C)CCC(=O)C(C)(C)[C@@H]5CC[C@@]4(C)[C@]3(C)CC[C@@]2(C(=O)O)CC1", "inhibition": "0.2%"},
      {"compound": "COc1cc2c(cc1OC)C(C(=O)Nc1cc(C)c(OC)c(C)c1)CC(=O)N2", "note": "(stereo not given)", "inhibition": "-6.29%"},
      {"compound": "CC(=O)Nc1ccc(N2C(=O)CCC2=O)cc1C", "inhibition": "0.14%"},
      {"compound": "O=C(CN1CCCCCC1)N1c2ccccc2Sc2ccc(C(F)(F)F)cc21", "inhibition": "98.4% (active)"},
      {"compound": "O=C(CN1CCCCCC1)Nc1ccc(Cl)cc1F", "inhibition": "7.56%"},
      {"compound": "O=C(CN1CCCCC1)N1c2ccccc2Sc2ccc(C(F)(F)F)cc21", "inhibition": "98.8% (active)"},
      {"compound": "O=C(CN1C(=O)/C(=C\\c2ccc(C(F)(F)F)cc2)Sc2ccccc21)NCc1ccco1", "inhibition": "18.4%"},
      {"compound": "CCC(=O)Nc1cc(C(F)(F)F)ccc1N1CCCC1", "inhibition": "4.4%"},
      {"compound": "O=C(CSc1nc2ccccc2o1)N1c2ccccc2Sc2ccc(Cl)cc21", "inhibition": "-5.39%"},
      {"compound": "Cc1cc2oc3ccc(NCCC4CCCN4C)cc3c(=O)c2cc1C", "note": "(stereo not given)", "inhibition": "9.19%"},
      {"compound": "COC(=O)C1=C(C)N(c2ccc(C)cc2)/C(=C/c2ccc(O)cc2)C1=O", "inhibition": "3.87%"},
      {"compound": "O=C1NC[C@@H](Cc2ccc(O)cc2)N(CCc2cccc(F)c2)C1=O", "inhibition": "10.1%"},
      {"compound": "CC(Sc1sc(=S)sc1SC(C)C(=O)O)C(=O)O", "note": "(stereo not given)", "inhibition": "0.68%"},
      {"compound": "CCOC(=O)c1c(/N=C/C2C(=O)CC(C)(C)CC2=O)sc(C)c1C", "inhibition": "-2.97%"},
      {"compound": "CC1=C(C(=O)N2CCOCC2)CC(CC(=O)NCc2ccco2)C(=O)N1Cc1ccc(F)cc1", "note": "(stereo not given)", "inhibition": "-4.73%"},
      {"compound": "CCN(CC)CCOC(=O)c1ccc(NC(=O)CNC(=O)c2ccccc2)cc1", "inhibition": "10.2%"},
      {"compound": "CCOC(=O)c1cccnc1NC(=O)c1ccncc1", "inhibition": "4.86%"},
      {"compound": "OC[C@@H]1CN(Cc2ccc3c(c2)OCO3)C[C@H](n2cnc3c(NCc4ccco4)ncnc32)O1", "inhibition": "-1.64%"},
      {"compound": "CN(C)C(=O)c1ccc(NC(=O)c2ccccc2-c2ccccc2)cc1", "inhibition": "12.5%"},
      {"compound": "CC(C)c1ccc(NC(=O)COC(=O)c2ccc(CN3CCCC3=O)cc2)cc1", "inhibition": "11.4%"},
      {"compound": "CCCc1cc(C(=O)N2CCCC(CO)(CCCc3ccccc3)C2)n(C)n1", "note": "(stereo not given)", "inhibition": "17%"},
      {"compound": "CCN(CC)C(=O)C1CCC(C)(C(=O)O)C1(C)C", "note": "(stereo not given)", "inhibition": "8.62%"},
      {"compound": "O=C(CSc1nccc(=O)[nH]1)Nc1ccc(N2CCOCC2)c(Cl)c1", "inhibition": "12.6%"},
      {"compound": "C=CCSc1nsc(NC(=O)Nc2cccc(C(C)=O)c2)n1", "inhibition": "21.8%"},
      {"compound": "O=c1cc(CN2CCCCCCC2)c2c(ccc3ccccc32)o1", "inhibition": "1.52%"},
      {"compound": "Cc1cc2oc(=O)cc(CN3CCN(S(=O)(=O)c4cccs4)CC3)c2cc1C(C)C", "inhibition": "6.3%"},
      {"compound": "Cc1ccc(C(=O)NCC(c2cccs2)N(C)C)cc1S(=O)(=O)N1CCOCC1", "note": "(stereo not given)", "inhibition": "4.49%"},
      {"compound": "O=C(c1ccc2c(c1)C(=O)N(Cc1ccncc1)C2=O)N1CCN(S(=O)(=O)c2ccc(OC(F)(F)F)cc2)CC1", "inhibition": "11.6%"},
      {"compound": "COC(=O)c1ccccc1NC(=O)CN(Cc1ccccc1)S(C)(=O)=O", "inhibition": "-12.2%"},
      {"compound": "CCOC(=O)C1=NN(c2ccc(Cl)cc2)/C(=C/C2=NCCc3cc(OC)c(OC)cc32)S1", "inhibition": "-2.43%"},
      {"compound": "COc1ccccc1C(CNC(=O)c1cccc(S(=O)(=O)Nc2ccc(F)cc2)c1)N(C)C", "note": "(stereo not given)", "inhibition": "98% (active)"},
      {"compound": "N#C/C(=C\\c1ccc(N2CCOCC2)o1)C(=O)N1CCOCC1", "inhibition": "0.08%"},
      {"compound": "CCc1ccc(CNC(=O)C2CCN(c3nnc(C)c4c(C)n(-c5ccc(C)cc5)nc34)CC2)cc1", "inhibition": "0.33%"},
      {"compound": "CCn1ncc(CNC(=O)C2(C)CC2(Br)Br)c1C", "note": "(stereo not given)", "inhibition": "4.36%"},
      {"compound": "CN1CCN(S(=O)(=O)c2cccc(C(=O)N3CCc4ccccc43)c2)CC1", "inhibition": "5.4%"},
      {"compound": "Cc1cc(N2CCCC2)ccc1NC(=O)COc1ccc(Cl)cc1", "inhibition": "-1.18%"},
      {"compound": "COCCn1nnnc1C(c1ccccc1Cl)N1CCN(c2ccccc2OC)CC1", "note": "(stereo not given)", "inhibition": "-11.5%"},
      {"compound": "Cc1ccc(NC(=O)OCCNC(=O)c2ccncc2)cc1", "inhibition": "50% (active)"},
      {"compound": "Cc1onc(-c2ccccc2)c1-c1nnc(COC(=O)c2ccc(N(C)C)cc2)o1", "inhibition": "66.8% (active)"},
      {"compound": "c1ccc2c(c1)OCC(CNc1ncnc3nc[nH]c13)O2", "note": "(stereo not given)", "inhibition": "46.2% (active)"},
      {"compound": "N#CC1(Nc2ccc3c4c(cccc24)CC3)CCCCC1", "inhibition": "40.5% (active)"},
      {"compound": "CCCCN(C)Cc1c(C)[nH]c2ccc(Cl)cc2c1=O", "inhibition": "-2.11%"},
      {"compound": "O=C(CNCCO)NC12CC3CC(CC(C3)C1)C2", "inhibition": "-2.76%"},
      {"compound": "COc1ccc(CN(C)C(=O)Cc2c[nH]c3ccccc23)c(OC)c1OC", "inhibition": "1.21%"},
      {"compound": "CCN(CC)C(=O)C1CCCN(Cc2cccc(Cl)c2)C1", "note": "(stereo not given)", "inhibition": "2.81%"},
      {"compound": "COc1cc(OC)cc(-c2c(C#Cc3ccsc3)c3cc(-c4ccc(OC)cc4F)ccc3n2C)c1", "inhibition": "8.22%"},
      {"compound": "CN(C(=O)CN1CCN(c2cc(-c3ccc(OCc4ccccc4)cc3)ncn2)CC1)c1ccccc1", "inhibition": "27.1% (active)"},
      {"compound": "COc1ccccc1NC(=O)N(O)C1(C#N)CCCCC1", "inhibition": "4.25%"},
      {"compound": "COc1ccc(S(=O)(=O)N(C)CC(=O)NCCCN2CCOCC2)cc1Cl", "inhibition": "8.37%"},
      {"compound": "CCCCCCCCn1c2c(c(=N)c3c1CCC3)CCCC2", "inhibition": "32.9% (active)"},
      {"compound": "CCN(CC)S(=O)(=O)c1ccc(N(C)Cc2ccc(C(F)(F)F)cc2)nc1", "inhibition": "29% (active)"}
    ]}
  ]
}
